Source: PubChem BioAssay AID1159580 (chemical genetic matrix, 2015)
Screen size: about 5,500 compounds; about 2,000 (36%) were called active. Another 18% or so got no clear call; they are omitted. No stated cut-off is given here; in the data, active means normalized growth mostly below about 0.91 (no sharp cut-off); inconclusive means no clear call, values can overlap the other calls; inactive means mostly above about 0.92. The list shows a part of the results.

Assay: chemical genetic growth profiling, strain panel (AID 1159580);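 further: tested at 20 µM; growth read once vehicle control cultures reached saturation at 30 °C; 1 = growth at the plate median or of vehicle wells; lower values mean less growth of the strain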
Conditions: S. cerevisiae deletion strains, growth OD
[1] = locus YAL040C, strain CLN3, active compounds read low
[2] = locus YCL061C, strain MRC1 (second series), active compounds read low
[3] = locus YDR363W, strain ESC2, active compounds read low
[4] = locus YER002W, strain NOP16, active compounds read low
[5] = locus YNL153C, strain GIM3, active compounds read low
[6] = locus YNL175C, strain NOP13, active compounds read low
[7] = locus YNL197C, strain WHI3, active compounds read low
[8] = locus YNL224C, strain SQS1, active compounds read low
[9] = locus YOR083W, strain WHI5 (second series), active compounds read low

Measured: normalized growth

Nc1ncnc2c1ncn2[C@@H]1O[C@H](COP(=O)(O)OP(=O)(O)OP(=O)(O)OP(=O)(O)OC[C@@H]2O[C@H](n3cnc4c(N)ncnc43)C(O)[C@@H]2O)[C@H](O)C1O (some centres not stated)
inactive: locus YAL013W, strain DEP1, active compounds read low 1 | [1] 1.01 | [2] 0.992 | [3] 1.04 | [4] 1.03 | locus YGR229C, strain SMI1, active compounds read low 1.03 | locus YMR307W, strain GAS1, active compounds read low 1.03 | [5] 0.993 | [6] 0.997 | [7] 0.974 | [8] 1 | [9] 0.996 | locus YPL241C, strain CIN2, active compounds read low 0.999

Nc1ncnc2c1ncn2[C@@H]1O[C@H](CO)[C@H](O)C1O (some centres not stated)
inactive: [1] 0.999 | [2] 0.998 | [3] 1.01 | [4] 1.01 | [5] 1.04 | [6] 1.02 | [7] 1.02 | [8] 1.02 | [9] 1.07
